Screens deposited in PubChem BioAssay by National Center for Advancing Translational Sciences (NCATS).
GPT2 inh: inhibitors of human GPT2 alanine aminotransferase. Q8TD30. Recombinant GPT2, coupled pyruvate oxidase/HRP Amplex Red fluorescence. Potency, µM (series often up to 57.7 µM), for inactives: at the top dose activity change, negative = inhibition, usual class: inhibitors. 100,000 tested, 0.25% active; note: nearly all actives have a fitted effect of over 60% in size
Target sequence (Q8TD30 whole entry, looked up): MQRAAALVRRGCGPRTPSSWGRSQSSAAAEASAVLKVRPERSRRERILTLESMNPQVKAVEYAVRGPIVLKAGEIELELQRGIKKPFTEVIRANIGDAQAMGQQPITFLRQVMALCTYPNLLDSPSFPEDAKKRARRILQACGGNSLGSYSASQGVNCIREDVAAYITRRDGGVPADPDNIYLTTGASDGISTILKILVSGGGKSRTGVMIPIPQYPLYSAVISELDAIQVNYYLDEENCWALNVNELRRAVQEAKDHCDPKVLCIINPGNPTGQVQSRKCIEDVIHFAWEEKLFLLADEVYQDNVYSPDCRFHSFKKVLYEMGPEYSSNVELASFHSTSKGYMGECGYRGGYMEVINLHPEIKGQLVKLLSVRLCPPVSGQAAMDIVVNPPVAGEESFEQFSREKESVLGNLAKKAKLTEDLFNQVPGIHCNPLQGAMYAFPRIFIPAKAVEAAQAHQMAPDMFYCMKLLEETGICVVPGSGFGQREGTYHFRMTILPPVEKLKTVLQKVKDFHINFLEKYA
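Recombinant GPT2 (10ng/uL) with 250uM a-KG and 2mM L-alanine, 30 min at room temperature, in HEPES pH 7.5 buffer. Pyruvate detected by pyruvate oxidase/HRP/Amplex Red fluorescence after 30 min in the dark; AOA (50uM) as positive control.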
NPR1 antag: antagonists of human natriuretic peptide receptor Npr1. P16066. HEK293 hNpr1 GloSensor cGMP, ANP-stimulated luminescence. Potency, µM (series often up to 46.3 µM), inactives show top-dose activity change, negative = inhibition, hits mostly inhibitors. 76,000 tested, 1.6% active; calls by dose curve; note: nearly all actives have a fitted effect of over 60% in size
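HEK293 cells stably expressing human Npr1 and cGMP GloSensor pGS-40F, loaded 2 h with 2% GloSensor reagent, given compound 30 min at room temperature. Luminescence read before and 20 min after 0.1 nM hNppA.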
3T3 cytotox: kills NIH 3T3 cells. NIH 3T3 viability, CellTiter-Glo ATP luminescence, 48-72 h. Potency, µM (doses to about 96.7 µM), for the others: at the highest dose activity change, negative = cytotoxicity, most hits filed as inhibitors. 94,000 tested, 4.3% active. AID 1345082; note: nearly all actives have a fitted effect of over 55% in size
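Cells were seeded at 400 per well, treated with pin-transferred compound, and kept 48 or 72 hr at 37 °C before CellTiter-Glo addition and luminescence imaging of cellular ATP.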
FLuc inh: Photinus pyralis luciferase inhibition. 76,000 tested, 2.5% active. purified P. pyralis luciferase, luminescence, biochemical. Potency, µM (highest dose often 115 µM), usual class: inhibitors. P08659; note: nearly all actives have a fitted effect of over 65% in size
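Luminescence read by CCD imaging after purified firefly luciferase (10nM final) was added to substrate buffer holding 10uM D-luciferin and 10uM ATP, pH 7.5, pre-dosed with compound.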
HEK cytotox: kills HEK 293 cells. Potency, µM (series often up to 115 µM), inactives show top-dose activity change, negative = cytotoxicity, actives largely listed as inhibitors. 94,000 tested, 6.6% active. HEK 293 viability, ATP luminescence (CellTiter-Glo), 48-72 h; note: nearly all actives have a fitted effect of over 60% in size
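HEK 293 cells at 250 cells/well were exposed to compounds by pintool transfer for 48 or 72 hr at 37 degree Celsius, 5% CO2. Viability was read as ATP-coupled luminescence with CellTiter-Glo after 10 min at room temperature.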
Numbers without * were called inactive; i = inactive; ? = inconclusive; . = no result given; ! = a repeat was not active; [ ] = dose if it differs, or a comment. Hits are enriched below; roughly 10% of the tested compounds scored in any of these assays. Unless noted, calls come from the whole dose curve; as a rule, active = well fitted curve in the direction sought with a large enough effect; inconclusive = small, poorly fitted or top-dose-only effect, or another doubt; inactive = no such curve, though single readings can be large; an effect the other way counts as inactive or inconclusive. % is set by controls: 0 for no effect and ±100 for the full control effect; potency is the fitted concentration of half-maximal effect.

SMILES | GPT2 inh | NPR1 antag | 3T3 cytotox | FLuc inh | HEK cytotox
COCC1CN(C2CCC2)CC12CCN(C(=O)Cc1ccccc1F)CC2 (stereo not given) | -0.4% | -14.7% | ? | i | 50.1µM*
CCN1c2cc(C(=O)Nc3ccc(-n4ccnc4)cc3)ccc2C(=O)N2CCCCCC21 (stereo not given) | i | -2.9% | 11.2µM* | i | ?
O=C(CCC1CCCN(Cc2cn[nH]c2-c2ccc(F)cc2)C1)Nc1ccccc1F (stereo not given) | 1.3% | -0.6% | -16.1% | i | ?
CN(C)CCNC(=O)c1nc(-c2ccc(N3CCN(C)CC3)cc2)cc2c1ccn2C | i | -0.9%[70.6 µM] | 7.94µM* | ? | ?
Cc1nn(C)c2c1C(c1ccc(C(F)(F)F)cc1)C(C#N)=C(N)O2 (stereo not given) | 15.3µM*! | . | . | . | .
Cc1ccc(-c2cc(C(=O)N3CCC(c4nc(C5CCOCC5)no4)C3)c3ccccc3n2)cc1C (stereo not given) | -3.7% | ? | ? | 0.316µM* | 11.2µM*
O=C(c1ccc(Cl)cc1)N1CCN(c2ccnc3ccnn23)CC1 | 2.1% | . | ? | . | ?
Cc1ccc(CNC(=O)c2ccc(NC(=O)c3cc4c(=O)[nH]c(C)cn4n3)cc2)cc1 | i | 5.7% | -3.7% | 11.2µM* | ?
O=C(NCCC1=CCCCC1)C1CCN(C(=O)c2ncn3c2COC(c2ccc(F)cc2)C3)CC1 (stereo not given) | i | -6.2% | -23.5% | 22.4µM* | -12.6%
Cc1noc(C)c1-c1cc(-c2ccccc2O)cn2cncc12 | -1.8%[88.5 µM] | -20.1%[70.6 µM] | 25.1µM* | i | 50.1µM*
Cn1ncc2c(C(=O)NCc3cccs3)cc(-c3ccc(Cl)cc3Cl)nc21 | i | . | ? | . | 39.8µM*
CN(c1cc(=O)c2ccnc(-c3cncnc3)c2o1)C1CCOCC1 | 3.6%[88.5 µM] | 1.2%[70.6 µM] | 79.4µM* | i | i
CN(C)c1cccc(C(=O)N2CCN(c3cc(-c4ccc(Cl)cc4)[nH]n3)CC2)c1 | i | -24.1% | ? | 28.2µM* | ?
Cc1nnc2ccc(N3CCCN(C(=O)c4cccc(Cl)c4)CC3)nn12 | . | . | -13.2% | . | i
Cn1cnc2cc(-c3ccc(N4CCOCC4)cc3)cc(C(=O)NCc3cccnc3)c21 | i | -0.9%[70.6 µM] | 89.1µM* | i | 1.2%[172 µM]
O=C(c1ccc(F)c(F)c1)N1CCC(n2cc(-c3nc(-c4ccccc4)no3)nn2)C1 (stereo not given) | i | 11.2µM* | ? | ? | 39.8µM*
O=C(Nc1cccc(Br)c1)N1CCC2(CC1)SCC(=O)N2Cc1ccccc1 | -3.1% | -9.0% | 15.8µM* | i | 50.1µM*
O=C1c2cnc(-c3cccnc3)nc2OCCN1Cc1ccccc1 | i | -5.6%[70.6 µM] | -17.5%[138 µM] | i | ?
COCCNC(=O)[C@H]1C[C@H](Oc2ccccc2)CN1C(=O)NCc1ccc(C)cc1 | -5.6% | 0.5% | -4.8% | i | i
FC(F)(F)c1ccc(CN2CC[C@H](c3nc4ccccc4[nH]3)C2)cc1 | -15.1%[88.5 µM] | ? | 28.2µM* | i | 35.5µM*
N#Cc1ccc(C(=O)N2CCC(Cc3nc(C4CC4)n[nH]3)C2)cc1 (stereo not given) | i | . | ? | . | 4.4%
COc1ccc(OC)c(C(O)Cn2ccn3nc(-c4ccc(C(C)C)cc4)cc3c2=O)c1 (stereo not given) | i | ? | -9.3% | ? | 31.6µM*
CSc1cccc(NC(=O)O[C@@H]2CC[C@]3(C)C(CC[C@@H](O)[C@H]3CC(=O)NCc3ccccc3)[C@]2(C)CO)c1 (stereo not given in full) | 1.9% | -20.0% | 39.8µM* | i | 35.5µM*
CCC1Oc2ccc(NC(=O)Cc3ccc(OC)cc3)cc2CN(Cc2ccc(OC)cc2)C1=O (stereo not given) | ? | -12.4% | ? | i | ?
Fc1ccc(-c2[nH]ncc2CN(Cc2cccnc2)Cc2cccnc2)cc1 | -43.6% | -6.7% | ? | i | ?
SMILES | GPT2 inh | NPR1 antag | 3T3 cytotox | FLuc inh | HEK cytotox
Fc1ccc(Nc2cc3c(cn2)CN(Cc2ccccc2)CCN3)cc1 | ? | -21.2%[70.6 µM] | 31.6µM* | ? | -97.3%[172 µM]
O=C(COc1ccccc1)Nc1ccc([C@@H](O)[C@H]2COCC(=O)N2Cc2ccc(C(F)(F)F)cc2)cc1 | -8.8% | ? | ? | i | 39.8µM*
Cn1ncc2c(C(=O)N3CCCCC3)cc(-c3ccc(Cl)cc3Cl)nc21 | i | . | ? | . | ?
O=C(NCc1nnc2c(-c3nc(C4CC4)no3)cccn12)c1nccc2ccccc12 | -6.6% | -12.6% | 44.7µM* | i | ?
COc1ccccc1C(=O)N1CC(Oc2ccc(-c3noc(-c4ccncc4)n3)cc2)C1 | i | . | 35.5µM* | . | ?
Cc1ccc(-c2cc(C(=O)NCc3cccc(Cl)c3)c3cnn(C)c3n2)c(C)c1 | i | . | ? | . | 31.6µM*
Cc1ccc(NC(=O)c2ccc(Cn3ccn4nc5c(c4c3=O)CCCC5)cc2)cc1C | -0.1% | -15.7% | -21.6% | ? | ?
CC(=O)NC1CCCN(Cc2cccc(-c3ccc(C)c(Cl)c3)c2)C1 (stereo not given) | -6.6% | . | 35.5µM* | . | 20µM*
O=c1c2nc(Nc3ccc(C(F)(F)F)cc3)ccc2ncn1C1CC1 | ? | -24.2%[70.6 µM] | ? | 63.1µM* | ?
O[C@@H]1C[C@@H](c2nc(-c3cnccn3)no2)N(Cc2cccs2)C1 | -22.5%[88.5 µM] | 1.2%[70.6 µM] | -26.1%[174 µM] | i | -13.8%[172 µM]
Cc1ccccc1C(=O)NC1CCCN(c2ccc3nnc(C4CC4)n3n2)C1 (stereo not given) | . | . | -25.0% | . | ?
O=C(c1ccc(C(F)(F)F)cc1)N1CCC(C(=O)N2CCC(N3CCCC3=O)CC2)CC1 | ? | . | i | . | i
COc1ccc(Cn2c3c(c(=O)n2Cc2ccccc2)CCN(C(=O)C2CCOCC2)C3)cc1 | -10.1% | 4.2% | 25.1µM* | i | i
Cc1c(-c2ccccc2F)[nH]c2ccc(CNC(=O)CCC3=NNC(=O)CC3)cc12 | -0.9% | -2.2% | ? | ? | ?
Cn1cccc1CN1CCC2(CC1)CC(=O)c1ccc(Cl)cc1O2 | i | -12.1%[70.6 µM] | ? | ? | 44.7µM*
O=C(NC[C@H]1Cn2c(-c3cccc(Cl)c3)cnc2CO1)Nc1ccccc1 | -8.6%[88.5 µM] | ? | ? | i | 100µM*
COc1ccc2nc3n(c2c1)[C@@H](CNS(=O)(=O)Cc1ccccc1)COC3 | i | -17.5%[70.6 µM] | 89.1µM* | i | ?
Cc1cn2nnc(C(=O)NCC3CCCCC3)c2c(=O)[nH]1 | i | 13.9% | -18.8% | i | -11.0%
COc1cc(CNC(=O)c2cc(-c3ccc(Cl)cc3Cl)nc3c2cnn3C)cc(OC)c1 | -19.3% | . | ? | . | 44.7µM*
